Test results from PubChem BioAssay (NCI).
The panel holds about 83,000 compounds, 20% with a hit somewhere; the sample as a whole holds those more often.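 For each line, cells grew in 96-well plates with the test compound present at a single concentration for 48 hours.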 Values without a mark were called inactive. Active and inactive are the calls of the source. The calls were made as follows: active = growth percent below 10; inactive = the rest.

Tests used:
Test in all cases: NCI-60 one-dose screen, 48 h (100 = growth as untreated, 0 = no growth, -100 = all killed)
Settings in all cases: 10 µM unless noted
NCI-H23 lung = system: NCI-H23 lung
NCI-H226 lung = system: NCI-H226 lung
NCI-H322M lung = system: NCI-H322M lung
HOP-62 NSCLC = system: HOP-62 NSCLC
NCI-H460 lung = system: NCI-H460 lung
HOP-92 NSCLC = system: HOP-92 NSCLC
NCI-H522 lung = system: NCI-H522 lung
A549/ATCC NSCLC = system: A549/ATCC NSCLC
786-0 renal = system: 786-0 renal
COLO 205 colon = system: COLO 205 colon
DU-145 prostate = system: DU-145 prostate
K-562 leukemia = system: K-562 leukemia
MALME-3M melanoma = system: MALME-3M melanoma
MDA-MB-231 breast = system: MDA-MB-231 breast
RXF 393 renal = system: RXF 393 renal
SF-268 CNS = system: SF-268 CNS
SF-295 CNS = system: SF-295 CNS
SF-539 CNS = system: SF-539 CNS
UACC-257 melanoma = system: UACC-257 melanoma
M14 melanoma = system: M14 melanoma

Structure (SMILES) | growth (NCI-H23 lung) | growth (NCI-H226 lung) | growth (NCI-H322M lung) | growth (HOP-62 NSCLC) | growth (NCI-H460 lung) | growth (HOP-92 NSCLC) | growth (NCI-H522 lung) | growth (A549/ATCC NSCLC) | growth (786-0 renal) | growth (COLO 205 colon) | growth (DU-145 prostate) | growth (K-562 leukemia) | growth (MALME-3M melanoma) | growth (MDA-MB-231 breast) | growth (RXF 393 renal) | growth (SF-268 CNS) | growth (SF-295 CNS) | growth (SF-539 CNS) | growth (UACC-257 melanoma) | growth (M14 melanoma)
Nc1c(C(=O)Nc2ccncc2)sc2nc3c(cc12)C(O)CCC3 (stereo not given) | 93.3% | 90.2% | 84.1% | 98.7% | 102% | 88.2% | 78.8% | 91.9% | 93.8% | 113% | 96.8% | 88.7% | 118% | 96.8% | 107% | 95.1% | 106% | 96.2% | 96.3% | 114%
O=C1Nc2ccccc2/C1=C/c1nc2ccccc2c(=O)[nH]1 | 75.8% | 94.5% | 101% | 76.3% | 95.1% | 94.1% | 94.1% | 100% | 104% | 117% | 99.3% | 86.2% | 92.8% | 84.5% | 96% | 94.6% | 101% | 93.6% | 104% | 82.2%
COc1ccc2cc1Oc1ccc(cc1)C[C@H]1c3c(cc4c(c3Oc3cc5c(cc3OC)CCN(C)[C@@H]5C2)OCO4)CCN1C | 75.9% | 87.4% | 56% | 115% | 59.4% | 52.6% | -18.8% (active) | 47.2% | 53.5% | 109% | 59.6% | -2.72% (active) | -46.1% (active) | -5.97% (active) | -18.7% (active) | 36.4% | 58.1% | -55.7% (active) | -78.4% (active) | -86.2% (active)
CCOC(=O)c1c(NC(=O)c2cccc(C(F)(F)F)c2)sc2c(CN(C)C)c(O)ccc12 | 93.1% | 101% | 70.9% | 96.7% | 2.61% (active) | -1.17% (active) | 71.9% | 60.8% | 12.1% | 19% | 72.5% | 2.41% (active) | -38.5% (active) | 58.9% | 38.4% | 84.7% | 96.2% | 49.3% | -10.5% (active) | -57.8% (active)
COc1ccc(C2=C(Nc3ccc(C(=O)Nc4ccccc4)cc3)C(=O)N(C)C2=O)cc1 | 88.7% | 95.2% | 88.7% | 72.2% | 108% | 117% | 59.9% | 78.2% | 105% | 105% | 98% | 81.5% | 93.7% | 83.2% | 105% | 97.1% | 98.9% | 97.6% | 87.6% | 99.9%
COc1ccc(CNc2c3ccccc3nc3ccccc23)cc1 | 38.8% | 51.4% | 47.1% | 53.9% | 9.69% (active) | 24.6% | 53% | 28.9% | 32.4% | 11.6% | 48% | 6.97% (active) | 40% | 47.4% | 27.6% | 63.4% | 39.1% | 27.5% | 52.3% | 37.1%
COc1ccc(NC2=C(I)C(=O)c3ncccc3C2=O)cc1 | -43.7% (active) | 82.2% | 17.4% | -62% (active) | -57.2% (active) | 75.3% | -69.4% (active) | 0.0675% (active) | 11.3% | -53.7% (active) | -84.2% (active) | 2.18% (active) | -98.2% (active) | -11.8% (active) | 33% | 14.7% | 8.7% (active) | -30% (active) | 15.9% | -65.7% (active)
COC1/C=C/OC2(C)Oc3c(C)c(O)c4c(O)c(c(/C=N/Nc5ccc([N+](=O)[O-])cc5[N+](=O)[O-])c(O)c4c3C2=O)NC(=O)C(C)=C/C=C/C(C)C(O)C(C)C(O)C(C)C(OC(C)=O)C1C (stereo not given) | 4.25% (active) | -57.2% (active) | 93.9% | 42.2% | 59.5% | -60.8% (active) | -42.5% (active) | 82.9% | 24.4% | 24.9% | 39.4% | 4.82% (active) | 29.2% | -7.83% (active) | -74.3% (active) | 13.8% | 81.1% | -2.39% (active) | 34.6% | 11.4%
CCCC/C=C/[C@@H]1C[C@H]1CCO | 102% | 91.5% | 92.1% | 90.5% | 105% | 96.5% | 78.3% | 96.7% | 99.5% | 100% | 116% | 103% | 93.6% | 99.2% | 108% | 104% | 98.2% | 103% | 91.5% | 98.9%
Nc1[nH]n2cc(-c3ccccc3)nc2c1N=Nc1ccc(S(N)(=O)=O)cc1 | 45.7% | 52.7% | 36.6% | 42.5% | 20.1% | 25.7% | 30.5% | 32.8% | 28.4% | 45.1% | 42.9% | 32.9% | 25.6% | 20% | 6.61% (active) | 36.5% | 48% | 19.6% | 68.9% | 31.4%
C=C1C(=O)O[C@H]2[C@H]1CC/C(COC(=O)C(=O)c1cn(C)c3ccc(Cl)cc13)=C\CC[C@@]1(C)O[C@@H]21 | -60.1% (active) | -71.4% (active) | -68.9% (active) | -70.1% (active) | -69.8% (active) | -82.9% (active) | -65.8% (active) | -62.5% (active) | -97.6% (active) | -64.7% (active) | -96% (active) | 3.09% (active) | -65.6% (active) | -68.7% (active) | -97% (active) | -65.1% (active) | -65.4% (active) | -70.9% (active) | -84.1% (active) | -77.3% (active)
COc1ccc2c(c1OC)CO[C@@H]2[C@H]1c2c(cc3c(c2OC)OCO3)CCN1S(=O)(=O)c1cn(C)cn1 | 32.9% | 73.6% | 48% | 30.9% | 6.13% (active) | 60.7% | 19.4% | 21.2% | 41.9% | 0.532% (active) | 11.1% | 10.7% | 45.6% | 30.4% | -27.9% (active) | 40.8% | 14.5% | -14.2% (active) | 56.2% | 3.48% (active)
CCCCCCCCCCCCCCCCOCCCOP(=O)(O)C1CCCN(O)C1=O (stereo not given) | 18.5% | -21.9% (active) | 28.6% | 11.9% | -9.19% (active) | 39.3% | 26.2% | 17.8% | -10.4% (active) | 4.27% (active) | 24.6% | 19.4% | 20.4% | 42.7% | 7.41% (active) | 5.39% (active) | 3.46% (active) | -4.5% (active) | 18.2% | -3.96% (active)
CN1CCc2nc3sc(C(N)=O)c(N)c3c(-c3cccs3)c2C1 | 36.2% | 16.3% | 40.7% | 23.3% | 30.4% | -7.38% (active) | 38.9% | 24.1% | 9.22% (active) | 7.02% (active) | 10.2% | 74.2% | 55% | 44.5% | -32% (active) | 16.4% | 21.7% | 10.9% | 57.9% | 15.5%
O=c1[nH]c(Cc2nc3ccccc3s2)nc2cc(Br)ccc12 | 86.1% | 76.8% | 88.8% | 37.6% | 53.3% | 84.9% | 58.7% | 61% | 68% | 88.3% | 70.5% | 23.2% | 90.7% | 65.6% | 104% | 61% | 76.5% | 90.3% | 72.2% | 35.2%
CSc1nc(N)c(NS(=O)(=O)c2ccc(C(C)=O)cc2)c(=O)[nH]1 | 95.5% | 103% | 100% | 105% | 103% | 103% | 99.6% | 102% | 78.9% | 98.6% | 110% | 96% | 100% | 104% | 96.9% | 99.9% | 97.3% | 112% | 105% | 89.3%
